Source: PubChem BioAssay (NCATS)
“And” between values parts separate entries of the source, which are not always exact repeats. Equal values may be shown once. Results filed as inconclusive are left out. The source made the active and inactive calls. Unless noted, the call rests on the fitted dose curve; in most records, active means well fitted curve in the direction sought with a large enough effect; inconclusive means small, poorly fitted or top-dose-only effect, or another doubt; inactive means no such curve, though single readings can be large; an effect the other way counts as inactive or inconclusive.

Columns and labels:
[1] = Cell Viability - BJ (AID 421; calls by dose curve;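 further: potency means the concentration at half of the fitted maximal effect; cells exposed to compound for 40 hours at 37 °C before readout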); conditions: BJ fibroblast viability, qHTS
Outline: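 Quantitative HTS: ATP depletion in BJ cells after 40 hr compound exposure in complete culture medium, detected with CellTiter-Glo; AC50 from standard Hill fits.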

[2] = Cell Viability - HepG2 (AID 433; calls by dose curve;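 further: potency means the concentration at half of the fitted maximal effect; potency for ATP loss meaning cytotoxicity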); conditions: qHTS
Outline: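 In this qHTS format, a 40 h, 37 °C compound incubation of HepG2 cells in complete medium precedes a 20 min CellTiter-Glo step at room temperature. Tamoxifen and doxorubicin serve as positive controls; Hill-equation fits yield AC50.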

[3] = Cellular Toxicity (caspase-3) MRC-5 (AID 659); conditions: MRC-5 cells, luminescence, normalized: DMSO 0%, 10 µM staurosporine 100%; series mostly up to 91.7 µM
Outline: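 Concentration-dependent caspase 3/7 activation is measured in human normal lung fibroblasts (MRC-5) following 16-hour treatment. AC50 values come from standard Hill-equation modeling of luminescence normalized to DMSO and 10 uM staurosporine.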

[4] = Cellular Toxicity (caspase-3) N2a (AID 665); conditions: N2a cells, luminescence, normalized: DMSO 0%, 10 µM staurosporine 100%; series mostly up to 92.2 µM;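 further: compound exposure lasted 16 h at 37 °C before readout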
Outline: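 Mouse N2a neuroblastoma cells (1500/well) were treated with compounds for 16 h at 37 °C, then caspase-3/7 activity was read by Caspase-Glo luminescence after 1 h at room temperature. Data were normalized to DMSO and 10 uM staurosporine; AC50 from Hill fits.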

[5] = Cellular Toxicity (caspase-3) Renal Proximal Tubule (AID 667); conditions: renal proximal tubule cells; series mostly up to 91.7 µM;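 further: cells exposed to compound for 16 hours at 37 °C before detection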
Outline: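 Caspase-Glo 3/7 read-out, rat primary kidney proximal tubule cells. Compound exposure 16 h, 37 °C; detection after 1 h at RT. Activity scaled to DMSO and 10 uM staurosporine.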

[6] = Cell Viability - LYMP2-001 (AID 921); conditions: LYMP2-001 lymphoblastoid cell viability; series mostly up to 92.2 µM;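 further: 0% = DMSO only and full inhibition = tetraoctylammonium bromide control wells; nearly all actives have a fitted effect of over 70% in size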
Outline: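 A lymphoblastoid cell line of human origin was treated with library compounds across a concentration series for 24 hours, and viable cell number was estimated from ATP-driven luciferase light output. Hill modeling gave AC50.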

[7] = MultiTox-Fluor Cytotoxicity Assay - LYMP1-002 - Live Cells (AID 955); conditions: LYMP1-002 lymphoblastoid live-cell protease fluorescence viability; series mostly up to 46.1 µM; further: on the % scale 0 is the no-effect control and ±100 the full control effect
Outline: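 Human lymphoblastoid LYMP1-002 cells, 2500/well in complete medium, rested 5 hr at 37 C, then exposed to compounds for 16 hr at 37 C. Live-cell protease cleavage of GF-AFC read by fluorescence (Ex/Em 405/510) after 60 min at room temperature; AC50 from Hill fits.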

[8] = MultiTox-Fluor Cytotoxicity Assay - LYMP1-003 - Live Cells (AID 962); conditions: LYMP1-003 lymphoblastoid cells, MultiTox-Fluor live-cell protease fluorescence; series mostly up to 92.2 µM;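 further: 0% = DMSO only and full loss = 92 µM tetraoctylammonium bromide; cytotoxic hits lower the live-cell protease signal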
Outline: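 LYMP1-003 human lymphoblastoid cells (2500/well) in complete medium were preincubated 5 hr at 37 C, then exposed to compounds for 16 hr at 37 C. Live-cell protease cleavage of GF-AFC read by fluorescence (Ex/Em 405/510); AC50 from Hill fits.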

[9] = Cell Viability - LYMP1-003 - Assay at 24 hr (AID 963); conditions: LYMP1-003 lymphoblastoid cell viability; series mostly up to 92.2 µM;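 further: plate controls were DMSO only for no effect and tetraoctylammonium bromide positive control for full effect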
Outline: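 Human lymphoblastoid LYMP1-003 cells (2500/well) were rested 5 hr at 37 C, then exposed to compounds in complete medium for 24 hr at 37 C. Cellular ATP was quantified by CellTiter-Glo luminescence, and AC50 values came from Hill fits of concentration-response data.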

[10] = Cell Viability - LYMP1-003 - Assay at 40 hr (AID 964); conditions: LYMP1-003 lymphoblastoid viability; series mostly up to 92.2 µM; further: on the % scale 0 is the no-effect control and ±100 the full control effect; nearly all actives have a fitted effect of over 60% in size
Outline: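 Human lymphoblastoid LYMP1-003 cells, 2500/well in complete medium, rested 5 hr at 37 C, then exposed to compounds for 40 hr at 37 C. Viability read as intracellular ATP by CellTiter-Glo luminescence; AC50 from Hill fits of concentration-response data.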

[11] = Cell Viability - LYMP2-017 (AID 972); conditions: LYMP2-017 lymphoblastoid cell viability; series mostly up to 92.2 µM; further: on the % scale 0 is the no-effect control and ±100 the full control effect; nearly all actives have a fitted effect of over 55% in size
Outline: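 Human lymphoblastoid cells (2500/well) were seeded in complete medium, held 5 hr at 37 C, then exposed to compounds for 24 hr at 37 C. Intracellular ATP was read by CellTiter-Glo luminescence after 30 min at room temperature, with AC50 values from Hill-equation fits.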

[12] = Cell Viability - LYMP2-021 (AID 974); conditions: LYMP2-021 lymphoblastoid cells viability; series mostly up to 92.2 µM;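 further: compound exposure lasts 24 hours at 37 °C; on the % scale 0 is the no-effect control and ±100 the full control effect; nearly all actives have a fitted effect of over 55% in size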
Outline: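 Human lymphoblastoid cells (2500/well) were preincubated 5 hr at 37 C, then exposed to compounds for 24 hr at 37 C in complete medium. Intracellular ATP was read by CellTiter-Glo luminescence; AC50 came from Hill-equation fits of concentration-response data.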

[13] = Cell Viability - LYMP2-025 (AID 976); conditions: LYMP2-025 lymphoblastoid cell viability; series mostly up to 92.2 µM;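 further: plate controls were DMSO only for no effect and tetraoctylammonium bromide control for full effect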
Outline: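 Human lymphoblastoid LYMP2-025 cells (2500/well) were pre-incubated 5 hr at 37 C, then treated with compounds for 24 hr at 37 C in complete medium. Viability was read as intracellular ATP by CellTiter-Glo luminescence; AC50 from Hill fits.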

[14] = Cell Viability - LYMP2-006 (AID 978); conditions: LYMP2-006 lymphoblastoid cell viability, qHTS; series mostly up to 92.2 µM; further: on the % scale 0 is the no-effect control and ±100 the full control effect; nearly all actives have a fitted effect of over 60% in size
Outline: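 In this cytotoxicity screen, the human lymphoblastoid line grew in complete medium with test compounds for 24 hr at 37 C. Cellular ATP served as the viability signal.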

[15] = Cell Viability - LYMP2-007 (AID 979); conditions: LYMP2-007 lymphoblastoid cell viability; series mostly up to 92.2 µM;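 further: cells exposed to compound for 24 h before reading; 0% = DMSO only and the negative end = 92 µM tetraoctylammonium bromide; nearly all actives have a fitted effect of over 60% in size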
Outline: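 Human lymphoblastoid cells (2500/well) were plated in complete medium, incubated 5 hr at 37 C, then exposed to compounds for 24 hr at 37 C. Intracellular ATP was read by CellTiter-Glo luminescence after 30 min at room temperature; AC50 from Hill fits.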

[16] = Cell Viability - LYMP2-014 (AID 983); conditions: LYMP2-014 lymphoblastoid cells, viability qHTS; series mostly up to 92.2 µM;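 further: plate controls were DMSO only for no effect and 92 µM tetraoctylammonium bromide for full effect; nearly all actives have a fitted effect of over 50% in size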
Outline: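 Human lymphoblastoid cells (2500/well) were pre-incubated 5 hr at 37 C, then exposed to compounds in complete medium for 24 hr at 37 C. Intracellular ATP was read by CellTiter-Glo luminescence after 30 min at room temperature; AC50 from Hill fits.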

[17] = Cell Viability - LYMP2-016 (AID 984); conditions: LYMP2-016 lymphoblastoid cell viability, qHTS; series mostly up to 92.2 µM; further: on the % scale 0 is the no-effect control and ±100 the full control effect; nearly all actives have a fitted effect of over 55% in size
Outline: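 Concentration-dependent ATP depletion measured in LYMP2-016 lymphoblastoid cells, 24 h, 37 C; luciferase-based luminescent detection; Hill-equation AC50.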

[18] = qHTS Assay for Identification of Small Molecule Inducers of Hypoxia Response (AID 2120; active means well fitted curve in the direction sought with a large enough effect in the signal ratio, with a control signal flat, not every such curve was filed as active; the % refers to the signal ratio; further: 0% is about no effect); conditions: hypoxia response reporter cells, beta-lactamase ratio readout; series mostly up to 104 µM
Outline: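 HRE-beta-lactamase reporter in CellSensor HRE-bla ME-180 cells, 2500 cells/well in Opti-MEM with 0.5% dialyzed FBS; compounds tested as titration series, 17 h at 37 degrees C. CCF4 substrate 2.5 h at room temperature; AC50 from 460/530 nm ratio.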

[19] = qHTS assay for small molecule agonists of the antioxidant response element (ARE) signaling pathway measured by Nrf2-dependant transcriptional activity - cell viability counter screen (AID 720653; active means well fitted curve in the direction sought with a large enough effect in the repeat runs; an effect the other way counts as inactive or inconclusive; further: on the % scale 0 is the no-effect control and ±100 the full control effect); conditions: ARE-bla HepG2 viability, CellTiter-Glo ATP luminescence, 16 h; hits give low values
Outline: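 Cytotoxicity counter screen: intracellular ATP quantified by CellTiter-Glo luminescence in the same ARE-bla HepG2 plates, after 16 h compound exposure and a 2 h beta-lactamase substrate step.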

[20] = qHTS assay for cell viability of HEK293 cells (AID 743288); conditions: ATP luminescence (CellTiter-Glo), 18 h, hits give low values; further: on the % scale 0 is the no-effect control and ±100 the full control effect; nearly all actives have a fitted effect of over 50% in size
Outline: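 Luminescent ATP quantitation served as the viability read-out. Cells (parental HEK293, 2,000/well) received compounds after at least 5 h at 37 C and were exposed for 18 h before a 30 min room-temperature reagent step.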

CCOP(=S)(OCC)SCCSCC
inactive: Potency [1] > 92 µM | Potency [2] > 92 µM | outcome [3] | outcome [4] | outcome [5] | Potency [6] | outcome [7] | outcome [8] | outcome [9] | Potency [10] | Potency [11] | Potency [12] | Potency [13] | Potency [14] | Potency [15] | Potency [16] | Potency [17] | Potency [18] | max response [19] -4.12% and 4.55% | max response [20] -9.57% and -7.92%

O=[N+]([O-])CCO
inactive: Potency [1] > 92 µM | Potency [2] > 92 µM | outcome [3] | outcome [4] | outcome [5] | Potency [6] | outcome [7] | outcome [8] | outcome [9] | Potency [10] | Potency [11] | Potency [12] | Potency [13] | Potency [14] | Potency [15] | Potency [16] | Potency [17] | Potency [18] | max response [19] -2% | max response [20] -4.92%

CCNCC
inactive: Potency [1] > 92 µM | Potency [2] > 92 µM | outcome [3] | outcome [4] | outcome [5] | Potency [6] | outcome [7] | outcome [8] | outcome [9] | Potency [10] | Potency [11] | Potency [12] | Potency [13] | Potency [14] | Potency [15] | Potency [16] | Potency [17] | Potency [18] | max response [19] 14.5% | max response [20] 7.41%

CC(Cl)CCl (stereo not given)
inactive: Potency [1] > 92 µM | Potency [2] > 92 µM | outcome [3] | outcome [4] | outcome [5] | Potency [6] | outcome [7] | outcome [8] | outcome [9] | Potency [10] | Potency [11] | Potency [12] | Potency [13] | Potency [14] | Potency [15] | Potency [16] | Potency [17] | Potency [18] | max response [19] -12.6% | max response [20] -4.06%

ClCc1ccccn1
inactive: Potency [1] > 92 µM | Potency [2] > 92 µM | outcome [3] | outcome [4] | outcome [5] | Potency [6] | outcome [7] | outcome [8] | outcome [9] | Potency [10] | Potency [11] | Potency [12] | Potency [13] | Potency [14] | Potency [15] | Potency [16] | Potency [17] | Potency [18] | max response [19] -0.496% and -9.53% | max response [20] 1.66% and -12.2%

[O-][Cl+2]([O-])O
inactive: Potency [1] > 92 µM | Potency [2] > 92 µM | outcome [3] | outcome [4] | outcome [5] | Potency [6] | outcome [7] | outcome [8] | outcome [9] | Potency [10] | Potency [11] | Potency [12] | Potency [13] | Potency [14] | Potency [15] | Potency [16] | Potency [17] | Potency [18] | max response [19] 27.9% | max response [20] -5.12%

CCOP(=O)(OCC)OCC
inactive: Potency [1] > 92 µM | Potency [2] > 92 µM | outcome [3] | outcome [4] | outcome [5] | Potency [6] | outcome [7] | outcome [8] | outcome [9] | Potency [10] | Potency [11] | Potency [12] | Potency [13] | Potency [14] | Potency [15] | Potency [16] | Potency [17] | Potency [18] | max response [19] -1.09% and -8.89% | max response [20] 5.7% and 3.95%

Cl/C=C\Cl
inactive: Potency [1] > 92 µM | Potency [2] > 92 µM | outcome [3] | outcome [4] | outcome [5] | Potency [6] | outcome [7] | outcome [8] | outcome [9] | Potency [10] | Potency [11] | Potency [12] | Potency [13] | Potency [14] | Potency [15] | Potency [16] | Potency [17] | Potency [18] | max response [19] -3.68% | max response [20] -1.83%

CCCCCOC(=O)c1ccccc1C(=O)OCCCCC
inactive: Potency [1] > 92 µM | Potency [2] > 92 µM | outcome [3] | outcome [4] | outcome [5] | Potency [6] | outcome [7] | outcome [8] | outcome [9] | Potency [10] | Potency [11] | Potency [12] | Potency [13] | Potency [14] | Potency [15] | Potency [16] | Potency [17] | Potency [18] | max response [19] 0.29% and 4.72% | max response [20] 4.12% and -1.01%

ClCCBr
inactive: Potency [1] > 92 µM | Potency [2] > 92 µM | outcome [3] | outcome [4] | outcome [5] | Potency [6] | outcome [7] | outcome [8] | outcome [9] | Potency [10] | Potency [11] | Potency [12] | Potency [13] | Potency [14] | Potency [15] | Potency [16] | Potency [17] | Potency [18] | max response [19] -7.21% | max response [20] -0.276%

C=COC(C)=O
inactive: Potency [1] > 92 µM | Potency [2] > 92 µM | outcome [3] | outcome [4] | outcome [5] | Potency [6] | outcome [7] | outcome [8] | outcome [9] | Potency [10] | Potency [11] | Potency [12] | Potency [13] | Potency [14] | Potency [15] | Potency [16] | Potency [17] | Potency [18] | max response [19] 7.83% | max response [20] -3.61%
